PubChem BioAssay (NCI)
“And” between values parts separate entries of the source, which are not always exact repeats. Equal values may be shown once. About 83,000 compounds went through this panel and 20% of them were active in at least one assay; those are over-represented in the sample as a whole.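 Note: values are percent growth. 100 is the growth of untreated cells, values between 100 and 0 indicate rising inhibition; between -100 and 0 indicates cell death.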 Unmarked numbers belong to inactive results. The source made the active and inactive calls.

system: MDA-MB-435 melanoma; assay: NCI-60 one-dose screen, 48 h (100 = growth as untreated, 0 = no growth, -100 = all killed); conditions: 10 µM unless noted
Experimental: Growth inhibition of the MDA-MB-435 human Melanoma tumor cell line is measured as a screen for anti-cancer activity. Cells are grown in 96 well plates and exposed to the test compound for 48 hours. Compounds are tested at a single concentration, which is 10^-5 M for most compounds. The reported endpoint is percent growth (GI% or GIPRCNT), where numbers from 0 - 100% represent growth inhibition, and numbers from -100% - 0 represent cell death. For example, a value of 40 represents 60% growth inhibition. A value of 0 means no net growth occurred over the course of the experiment. A value of -40 indicates 40% of cells at the beginning of the experiment died by the end of the experiment. A value of -100 means all cells are dead at the end of the experiment.
NCI-60 Human Tumor Cell Lines Screen was performed using the standard one-dose NCI protocol, which is described in more detail at https://dtp.cancer.gov/discovery_development/nci-60/default.htm.
Compounds with GIPRCNT values below 10 were considered active. Activity score was based on GIPRCNT using the following formula: […]
Score is 0 for GIPRCNT values of 100 or above, 50 for GIPRCNT values of 0, and 100 for GIPRCNT values of -100.

Row | SMILES | growth
1 | NC(=S)N/N=C/c1ncccc1O | 29.6%
2 | CCCN(CCC)C(=O)c1ccc(C)cc1 | 104%
3 | Oc1ccc2ccccc2c1N=Nc1nccs1 | 35.3%
4 | O=[N+]([O-])CC(O)c1ccccc1 (stereo not given) | 91.1%
5 | CCC(C)(O)Cc1ccc(Cl)cc1 (stereo not given) | 101%
6 | CN(C)CCSC1=Nc2ccc(Cl)cc2C(c2ccccc2Cl)N(C)C1 (stereo not given) | 62.2%
7 | CC1(O)CCCCCC1 | 103%
8 | Cc1ccccc1NC(=O)Cc1csc2[n+]1C(=O)/C(=C/c1ccc([N+](=O)[O-])cc1)S2 | 97.5%
9 | O=C(CCl)N1c2ccccc2Sc2c1ccc1ccccc21 | 80.2%
10 | COc1cc2c(c(OC)c1OC)-c1ccc(NCc3ccccc3)c(=O)cc1[C@@H](NC(C)=O)CC2 | -54.8% (active)
11 | NC(=S)Nc1ccc2c(c1)Cc1ccccc1-2 | 110%
12 | O=[N+]([O-])c1ccc(C(Br)c2ccc([N+](=O)[O-])cc2)cc1 | 64.8%
13 | Cc1ccc(Nc2ccc(O)c3c2C(=O)c2c(O)ccc(Nc4ccc(C)cc4)c2C3=O)cc1 | 104%
14 | COc1ccc(NC(=O)/C(=C/N2C(=O)/C(=C/c3ccc(OC)c(OC)c3)NC2=S)C(C)=O)cc1 | 72.2%
15 | CC(=O)Nc1ccc(C(=O)CCl)cc1 | 14.4%
16 | S=c1[nH]c2cc(Cl)ccc2s1 | 98.8%
17 | S=C(SSC(=S)N1CCOCC1)N1CCOCC1 | 53.6%
18 | COc1ccc2c(c1)c(CC(=O)O)c(C)n2C(=O)c1ccc(Cl)cc1 | 96.8%
19 | OC(c1cc(-c2ccc(C(F)(F)F)cc2)nc(C(F)(F)F)c1)C1CCCCN1 (stereo not given) | -63% (active) and -91.8% (active) and 6.26% (active)
20 | NNc1ccc(Cl)cc1Cl | 96.6%

Row | SMILES | growth
21 | CCN(CC)CC(O)c1cc(-c2ccc(Cl)cc2)nc2cc(Cl)ccc12 (stereo not given) | 13.1%
22 | Oc1ccc(Cl)cc1C(c1cc(Cl)ccc1O)C(Cl)(Cl)Cl | 29.4%
23 | C/C=C/c1cc2c(c(=O)o1)C(=O)[C@@H](O)[C@H](C)O2 | 65.6%
24 | Cc1ccc(/C=C2\CNC/C(=C\c3ccc(C)cc3)C2=O)cc1 | -47.5% (active)
25 | O=[N+]([O-])/C(=C/c1ccccc1)c1ccccc1 | 107%
26 | CN(C)c1ccc(/C=C/c2cc[n+](C)c(/C=C/c3ccc(N(C)C)cc3)c2)cc1 | -48.7% (active)
27 | CCOc1ccc(Nc2nc3c(s2)C(=O)c2ccccc2C3=O)cc1 | -80.2% (active)
28 | O=C(Cc1ccccc1)C(F)(F)F | 104%
29 | CCN(CC)CCNC(Cc1ccccc1)c1ccc(OCc2ccccc2)cc1 (stereo not given) | 26.7%
30 | COC(=O)c1ccc(=O)c2nc3/c(=C/O)c(O)cc(=O)c3[nH]c12 | 23.4%
31 | CCCCCCC1N=C(N)N=C(N)N1c1cccc(Cl)c1 (stereo not given) | 24.1%
32 | Cc1cc2nc(CC(=O)c3ccncc3)c(=O)[nH]c2cc1C | 107%
33 | CC1(C)CCCC2=C1C(=O)N(SC(Cl)(Cl)Cl)C2=O | 92.1%
34 | CCCCCCCCCCCC1=NCCCN1CCCC | 110%
35 | CC(C)(C)c1ccc(O)c(-c2ccccc2)c1 | 124%
36 | CCCCC(CCc1ccc([N+](=O)[O-])cc1)(C(C)=O)C(=O)OCC (stereo not given) | 100%
37 | NC(=Nc1nc(-c2ccccn2)cc2ccccc12)c1ccccn1 | 22.9%
38 | COc1cc(NCc2ccc3nc(N)nc(N)c3c2C)cc(OC)c1OC (tested in a mixture with another compound) | 33.1%
39 | O=C/C=C/c1ccc([N+](=O)[O-])cc1 | 108%
40 | COC(=O)[C@]1(C)CCC[C@]2(C)c3ccc(C(C)C)cc3C(=O)[C@@H](Br)[C@@H]12 | 91.8%
